SMN2 splice up – SMN2 splice variant enhancement; HEK293 SMN2-luciferase splicing reporter, luminescence, 30-36 h; Potency, µM (series often up to 46.1 µM), for inactives: at the highest dose activity change, positive = activation, actives largely listed as activators; hit rate 2.8% among 210,000; AID 1458; also: % of control where 0% means no effect; nearly all actives have a fitted effect of over 55% in size
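HEK293 cells carry an SMN2 minigene-luciferase reporter in which exon 7 inclusion puts luciferase in frame. Cells were seeded at 2000 cells/well, attached for 10-12 hours, then exposed to compounds for 30-36 hours at 37C before ONE-Glo luminescence.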
ELG1 genotox – inducers of genotoxicity in HEK293T ELG1-luciferase cells. HEK293T ELG1-luciferase reporter, luminescence, 16 h. Potency, µM (highest dose often 46 µM), for inactives: top-dose activity change, positive = activation, hits mostly activators. hit rate 1.3% among 330,000. AID 504466; also: % of control where 0% means no effect; nearly all actives have a fitted effect of over 60% in size
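HEK293T cells expressing luciferase-tagged ELG1 were exposed to compound or DMSO vehicle for 16 hr at 37 °C and 5% CO2. Luciferase activity was then measured with ONE-Glo after 30 min at room temperature.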
NPC1 promoter act – activators of NPC1 promoter | Potency, µM (series often up to 9.22 µM), without a hit: top-dose activation, most hits filed as activators | Huh7 NPC1 promoter luciferase reporter, 24 h | hit rate 2.4% among 320,000; also: % of control where 0% means no effect; nearly all actives have a fitted effect of over 60% in size
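Cells: Huh7 expressing luciferase under the NPC1 promoter, 1500/well. Seeded 2 h, compound added, incubated 24 h at 37 °C. Luciferase reagent, 10 min ambient, then luminescence.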
Rab9 promoter act – Rab9 promoter activation | Huh7 Rab9 promoter-luciferase reporter, luminescence, 24 h | hit rate 2.8% among 320,000 | Potency, µM (doses to about 9.22 µM), without a hit: at the top dose activation, negative = inhibition, actives largely listed as activators; also: % of control where 0% means no effect; nearly all actives have a fitted effect of over 60% in size
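Quantitative HTS format; Huh7 Rab9-luciferase reporter cells (1500/well) receive compound 2 h post-plating, incubate 24 h at 37 °C, then get luciferase reagent for 10 min before luminescence reading.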
FLuc modulator – inhibits or activates purified firefly luciferase, miR-21 counter-screen; P08659; purified FLuc, Km substrates, luminescence inhibition; Potency, µM (doses to about 57.5 µM), for the others: at the highest dose activity change, negative = inhibition, actives largely listed as inhibitors; hit rate 6.9% among 360,000; AID 588342;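 also: plate controls were vehicle for no effect and reference inhibitor for full effect; nearly all actives have a fitted effect of over 55% in size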
Target sequence (P08659 whole entry, looked up): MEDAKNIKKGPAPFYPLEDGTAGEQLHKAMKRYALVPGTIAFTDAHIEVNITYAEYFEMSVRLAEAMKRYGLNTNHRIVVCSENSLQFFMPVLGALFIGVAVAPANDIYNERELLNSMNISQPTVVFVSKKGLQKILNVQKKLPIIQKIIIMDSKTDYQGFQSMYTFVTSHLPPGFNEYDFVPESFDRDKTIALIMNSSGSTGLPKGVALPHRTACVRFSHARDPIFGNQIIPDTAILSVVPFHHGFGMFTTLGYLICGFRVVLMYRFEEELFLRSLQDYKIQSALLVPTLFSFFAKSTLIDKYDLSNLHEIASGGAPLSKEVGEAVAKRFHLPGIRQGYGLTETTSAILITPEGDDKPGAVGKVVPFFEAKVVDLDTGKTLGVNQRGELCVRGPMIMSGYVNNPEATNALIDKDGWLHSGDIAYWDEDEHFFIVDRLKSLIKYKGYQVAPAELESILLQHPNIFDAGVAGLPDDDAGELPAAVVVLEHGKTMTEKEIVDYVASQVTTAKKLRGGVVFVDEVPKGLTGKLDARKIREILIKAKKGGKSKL
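Purified P. pyralis luciferase, 10 nM final, with Km-level 10 uM D-luciferin and 10 uM ATP in 50 mM Tris acetate pH 7.5, 10 mM Mg acetate, 0.01% Tween-20, 0.05% BSA; 6-point qHTS titration about 60 µM downward; luminescence read.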
ELG1 DNA repair – blocks ELG1-dependent DNA repair in HEK293T cells. HEK293T ELG1-luciferase reporter, luminescence, 16 h; DNA damage induced by 5-fluorouridine. Potency, µM (titrated, usually from 46.1 µM), without a hit: at the top dose activity change, negative = inhibition, actives largely listed as inhibitors. hit rate 2.3% among 330,000; also: % is scaled to controls: 0 for no effect and ±100 for the full control effect; nearly all actives have a fitted effect of over 55% in size
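Luminescence from the luciferase reporter, measured 30 min after ONE-Glo reagent at room temperature, was the read-out. Beforehand, 2,000 cells per well were exposed for 16 hr at 37 °C to 5-fluorouridine together with compound or vehicle.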
Numbers without * were called inactive; u = inconclusive; x = no result given; [ ] = remark or other dose. The list is not random: actives were taken first. Their share in the collection is about 9.2%. Calls follow the shape of the dose curve; as a rule, active = well fitted curve in the direction sought with a large enough effect; inconclusive = small, poorly fitted or top-dose-only effect, or another doubt; inactive = no such curve, though single readings can be large; an effect the other way counts as inactive or inconclusive. Potency is read from the fitted curve at half-maximal effect.

SMILES	SMN2 splice up	ELG1 genotox	NPC1 promoter act	Rab9 promoter act	FLuc modulator	ELG1 DNA repair
COc1ccccc1NC(=O)c1ccccc1NC(=O)c1ccccc1	-8%	x	x	x	15µM*	x
COCCn1c(SCC(=O)NC2CCCC2)nc2c(c1=O)SCC2	x	5%	-11%	20%	6%	-10%
S=C(Nc1ccccc1)c1ccccn1	u	u	3.5µM*	2.8µM*	8.5µM*	u
c1ccc2c(c1)nnn1c3ccccc3nc21	-49%	1.6µM*	1.1µM*	25%	4.8µM*	u
COc1cc(OC)cc(-c2cc3nc(C)c(CCC(=O)O)c(C)n3n2)c1	-36%	-11%	-15%	-14%	15µM*	u
CCC(CC)COC(=O)C1=C(C)NC(=O)NC1c1cccc([N+](=O)[O-])c1 (configuration not stated)	x	-8%	-4%	-1%	1%	-8%
CC(=O)Nc1ccc(CNc2ncnc3ccc(-c4c(C)noc4C)cc23)cc1	x	4.1µM*	-11%	-2%	-13%	u
CC(C)[C@@H]1CC[C@@H](C)C[C@H]1OC(=O)C[n+]1cc(-c2ccc(Cl)cc2)n2c1CCCCC2	x	-7%	-1%	-27%	-1%	21µM*
COc1cc(C(=O)NCC2CCCO2)ccc1OCc1ccccc1Cl (configuration not stated)	x	-8%	4%	6%	-1%	u
C/C(=N/NC(=O)CN1CCN(S(=O)(=O)c2ccc(Br)cc2)CC1)c1ccco1	2%	-3%	-4%	3%	-1%	-6%
O=C(NCc1ccccc1)c1nnc(Cc2cccc(F)c2)o1	x	x	x	x	5%	x
O=C(CCN1C(=O)/C(=C/c2ccc3c(c2)OCO3)SC1=S)Nc1ccc(C(=O)O)cc1	x	9%	0%	2%[1.84 µM]	9.5µM*	3%
COc1ccc(-c2[nH]ncc2/C=C(\C#N)C(=O)NC2CC2)cc1	4%	-8%	4%	-1%	-7%	18µM*
COc1ccc(F)c(CN2CCCC(CNS(=O)(=O)c3cccc4cccnc34)C2)c1 (configuration not stated)	x	-6%	-15%	2%	3%	-7%
Cc1ccccc1C1=NC(C(F)(F)F)(C(F)(F)F)c2c(n(C)c(=O)n(C)c2=O)N1	-13%	-2%	1%	3%	4%	u
COc1cc(C(=O)NNC(=O)c2cc(-c3ccccc3)n[nH]2)cc(OC)c1C	x	-2%	1%	-2%	u	u
CCOC(=O)N1CCN(c2nc(-c3ccc(F)cc3)cs2)CC1	u	u	-3%	-2%	19µM*	0%
CC(C)OCCCNC(=O)Cc1ccc(Br)cc1	4%	1%	-1%	-5%	1%	-2%
Cc1ccc(C(=O)COC(=O)c2cccc([N+](=O)[O-])c2)s1	x	10%	11%	7%	4.8µM*	u
CC(C)c1ccc2[nH]c(O)c(N=NC(=O)c3cccc(S(=O)(=O)N4CCCCC4)c3)c2c1	x	-13%	-1%	-4%	-19%	10µM*
Cc1ccc(-c2cc3nc(C)cc(NCc4ccco4)n3n2)cc1	13µM*	4.1µM*	2.8µM*	17%	2.4µM*	u
c1ccc(CSc2nnc(Cc3ccccn3)o2)cc1	-1%	2%	u	u	u	u
Cc1ccc2c(c1)N(CC(=O)Nc1ccccc1F)C(=O)CO2	x	5%	-5%	2%	0%	-14%
O=C(NC(=S)Nc1ccc(N2CCCCC2)cc1)c1cccs1	-1%	2.9µM*	1.3µM*	2.2µM*	5.4µM*	u
O=C(Nc1ccc2c(c1)OCO2)C1COc2ccccc2O1 (configuration not stated)	u	u	u	2.8µM*	17µM*	u
SMILES	SMN2 splice up	ELG1 genotox	NPC1 promoter act	Rab9 promoter act	FLuc modulator	ELG1 DNA repair
Cc1ccc(S(=O)(=O)NCCc2nnc3ccc(SCc4ccccc4F)nn23)cc1	x	x	x	x	-9%	x
CCCCCn1c(N)c(-c2nc3ccccc3s2)c2c([N+](=O)[O-])nn(CC)c(=O)c21	-17%	-19%	-5%	-2%	1%	2.6µM*
Cc1cccc(N2CCN(Cc3nnc(-c4cccc(Br)c4)o3)CC2)c1C	4%	x	x	x	1%	x
Cc1cc(SCC(=O)c2ccccc2)nc(C)n1	29%	u	3.5µM*	2.5µM*	12µM*	u
O=C(COC(=O)c1ccccc1OCc1ccccc1Cl)NCC1CCCO1 (configuration not stated)	x	-2%	x	x	x	u
COC(=O)C1=C(CN2CCc3ccccc32)NC(=O)NC1c1cc(C)ccc1C (configuration not stated)	4.5µM*	-3%	2%	-9%	0%	13µM*
CCCn1nnnc1SCC(=O)N1C(C)CCCC1C (configuration not stated)	x	5%	-1%	2%	-4%	24%
CCN(CC)c1nn2c(=O)c(C(=O)NCc3ccc(F)cc3)cnc2s1	x	x	x	x	6%	x
CCCn1c(C)nc2c(N(CCN(C)C)Cc3ccccc3)nc(C)nc21	-26%	x	x	x	x	x
COc1ccccc1-c1ccc(NC2CCCCC2)nn1	10µM*	u	u	u	7.6µM*	u
COc1ccc(C(=O)/C=C/N(C)C)cc1	25%	11%	5%	14%	-20%	u
Cc1ccc(-n2ncc(C(=O)N3CCN(c4cccc(C)c4C)CC3)c2C2CCNCC2)c(C)c1	x	x	x	x	1%	x
COc1ccc2oc(C(=O)N3CCN(S(=O)(=O)c4cccc([N+](=O)[O-])c4)CC3)c(C)c2c1	x	-14%	-1%	-2%	2%	7.3µM*
Cc1cccc(C(=O)NC(=S)Nc2ccc(N3CCOCC3)cc2)c1	-5%	-1%	0%	16%	u	-5%
O=C(O)/C=C/c1cccnc1	x	-1%	-2%	0%	4%	20%
Cc1sc2ncnc(N3CCN(S(=O)(=O)c4ccc(F)cc4)CC3)c2c1C	x	-31%	-2%	-3%	-1%	u
CN1CCSc2ccc(C(=O)NCc3ccccc3F)cc21	x	-2%	29%	u	u	0%
CC1CCc2nc(NC(=O)CSc3nc4ccccc4o3)sc2C1 (configuration not stated)	-81%	6.5µM*	u	u	6.7µM*	u
Cc1ccc(CSc2nnc(-c3ccco3)o2)cc1	20%	u	u	4µM*	12µM*	u
